# Screening results: PubChem, National Center for Advancing Translational Sciences (NCATS)
# Shown is part of a subset that was picked to be rich in hits.
# DT40 TDP1 CPT = growth inhibition of DT40 Tdp1-/-;hTDP1 cells with camptothecin (screen for TDP1 inhibitors); 420,000 compounds, 12% hits; Potency, µM (doses to about 46.2 µM), without a hit: top-dose activity change, negative = growth inhibition, hits mostly inhibitors; chicken DT40 Tdp1-/-;hTDP1 cells + 20 nM CPT, ATP luminescence, 48 h; note: potency is the fitted concentration of half-maximal effect; nearly all actives have a fitted effect of over 55% in size
#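 Chicken DT40 Tdp1-/- cells complemented with human TDP1, 400 cells/well, exposed to compounds plus 20 nM camptothecin for at least 48 h at 37 C; viability read as ATP content by CellTiter-Glo luminescence.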
# TDP1 cell noCPT = qHTS for Inhibitors of human tyrosyl-DNA phosphodiesterase 1 (TDP1): qHTS in cells in absence of CPT. Potency, µM (doses to about 46.2 µM), for inactives: top-dose activity change, negative = growth inhibition, most hits filed as inhibitors. DT40 Tdp1-/- hTDP1 cells, no CPT, ATP luminescence, 48 h. 420,000 compounds, 15% hits; note: potency is the fitted concentration of half-maximal effect; nearly all actives have a fitted effect of over 55% in size
#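 Chicken DT40 Tdp1-/- cells complemented with human TDP1, screened without camptothecin (DMSO vehicle only), 400 cells/well. Compounds pin-transferred, cells incubated at 37 °C for at least 48 hr. Growth read as ATP-dependent luminescence (CellTiter-Glo, 30 min at RT).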
# HT1080 IDH1KD tx = toxicity to HT-1080 IDH1 knockdown cells (counter line) | AID 686971 | HT-1080 IDH1 knockdown viability, ATP luminescence, 48 h | 360,000 compounds, 2% hits | Potency, µM (series often up to 46.1 µM), for inactives: at the top dose activity, negative = toxicity, usual class: cytotoxic;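 note: potency is the fitted concentration of half-maximal effect; 0% = DMSO wells and -100% = cell-free medium wells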
#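 In this qHTS, HT-1080 cells depleted of IDH1 are exposed for 48 h at 37 °C to compound titrations. Toxicity is scored from CellTiter-Glo luminescence, with DMSO as full viability and medium alone as none.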
# HT1080-NT tox = kills 2HG-producing HT-1080-NT fibrosarcoma cells; 360,000 compounds, 1.6% hits; Potency, µM (titrated, usually from 46.1 µM), for the others: at the highest dose activity, negative = less viability, hits mostly cytotoxic; AID 686970; HT-1080-NT fibrosarcoma viability, CellTiter-Glo ATP luminescence, 48 h;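 note: NT is the 2HG producing partner of a matched IDH1 knockdown line; potency is the fitted concentration of half-maximal effect; 0% = DMSO-treated cells and -100% = media-only wells without cells; nearly all actives have a fitted effect of over 55% in size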
#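 Fibrosarcoma NT cells, 750 per well in 5% FBS RPMI, were exposed to compound for 48 hours. Viability: CellTiter-Glo luminescence.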
# ALOX12 inh = inhibitors of human 12S-lipoxygenase ALOX12; 580,000 compounds, 1.1% hits; purified 12hLO, xylenol orange hydroperoxide absorbance; Potency, µM (highest dose often 108 µM), for inactives: at the top dose activity change, negative = inhibition, hits mostly inhibitors; P18054; note: potency is the fitted concentration of half-maximal effect
# Target sequence (P18054 whole entry, looked up): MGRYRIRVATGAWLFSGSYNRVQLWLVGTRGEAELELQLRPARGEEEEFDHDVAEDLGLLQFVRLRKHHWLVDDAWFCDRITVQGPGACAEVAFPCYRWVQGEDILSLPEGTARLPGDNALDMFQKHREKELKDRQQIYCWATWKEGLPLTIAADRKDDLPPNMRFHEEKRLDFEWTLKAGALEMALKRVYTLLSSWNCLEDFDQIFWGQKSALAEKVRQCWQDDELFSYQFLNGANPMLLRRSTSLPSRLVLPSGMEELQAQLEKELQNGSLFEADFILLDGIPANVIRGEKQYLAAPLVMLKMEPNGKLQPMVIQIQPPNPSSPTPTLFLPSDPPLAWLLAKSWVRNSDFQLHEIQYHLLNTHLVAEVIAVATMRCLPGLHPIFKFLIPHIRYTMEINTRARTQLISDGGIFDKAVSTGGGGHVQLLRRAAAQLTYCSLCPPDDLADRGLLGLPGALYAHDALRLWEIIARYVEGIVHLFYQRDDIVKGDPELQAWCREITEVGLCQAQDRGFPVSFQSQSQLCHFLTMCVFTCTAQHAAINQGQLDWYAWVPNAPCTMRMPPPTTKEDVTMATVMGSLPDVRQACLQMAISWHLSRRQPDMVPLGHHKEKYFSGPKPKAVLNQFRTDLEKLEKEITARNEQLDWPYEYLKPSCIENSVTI
#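 Purified human 12hLO (150 nM final) in 25 mM Hepes, 0.01% Triton X-100, pH 7.0 was preincubated 15 min at room temperature with compound. Then 40 uM arachidonic acid was added, 30 min. Hydroperoxide was read by Fe-XO absorbance ratio 573/405 nm.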
# IL-1B inflam inh = blocks inflammasome-driven IL-1 beta release | THP-1 LPS/ATP IL-1B secretion, AlphaLISA, 16 h; active compounds read low | activity change, % at 57.5 µM | 360,000 compounds, 4.7% hits | AID 743279; in the data active = activity change below about -50%; inconclusive = mostly about -30% to -49%
#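 Secreted IL-1B measured by AlphaLISA bead assay after 16 h compound exposure of THP-1 cells; compounds (final up to 57.5 uM) added 1 h before LPS (250 ng/mL) and ATP (1.25 mM) stimulation; lower signal means less secretion.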
# An asterisk follows results filed as active; ? = inconclusive; . = no result given; ! = not confirmed by another sample. Unless noted, calls come from the whole dose curve; as a rule, active = well fitted curve in the direction sought with a large enough effect; inconclusive = small, poorly fitted or top-dose-only effect, or another doubt; inactive = no such curve, though single readings can be large; an effect the other way counts as inactive or inconclusive. Unless noted, % is set by controls: 0 for no effect and ±100 for the full control effect.
SMILES,DT40 TDP1 CPT,TDP1 cell noCPT,HT1080 IDH1KD tx,HT1080-NT tox,ALOX12 inh,IL-1B inflam inh
COc1cccc(C2CC(=O)Nc3c2c(=O)n(C)c2nc4ccccc4n32)c1OC (stereo unspecified),.,.,.,.,-7.2%,.
C[C@@H]1CN([C@@H](C)CO)S(=O)(=O)c2ccc(Br)cc2O[C@@H]1CN(C)Cc1ccccn1,?,?,24.1%,2.3%,26.1%,-7.5
CCCOc1ccc(OCCNC2CCCC2)cc1,-20.6%,16.4µM*,0.1%,-2.5%,?,-4.5
Cc1cc(Br)ccc1OCCCCN1CCC(C)CC1,23.1µM*,?,-22.6%,-28.3%,-4.7%,?
COc1cc2c(cc1NC(=O)CC1SC(N3CCCC3)=NC1=O)oc1ccccc12 (stereo unspecified),?,20.6µM*,?,?,9.5%,-28.1
N#Cc1cc2cc3c(cc2nc1SCC(=O)N1CCCC1)OCCO3,-21.9%,-10.8%,11.6%,17.7%,.,9.5
CCOC(=O)CSc1nc2cc(OC)c(OC)cc2cc1C#N,?,17.8µM*,.,.,.,.
c1ccc(-c2n[nH]c(-c3ccccn3)n2)cc1,?,?,5.8µM*,8.2µM*,0.0%,-12.1
COc1cccc(C2SCC(=O)N2c2ccc(Br)cc2)c1OC (stereo unspecified),23.1µM*,?,-2.2%,-2.3%,10.5%,-18.2
O=C(Cc1ccc(Cl)cc1Cl)N1CCN(c2ccccc2O)CC1,.,.,.,.,39.8µM*,.
Cn1cc(C(=O)N/N=C/C2=C(N3CCOCC3)C(=C\c3ccccc3)/CC2)ccc1=O,?,?,0.5%,-2.8%,1.8%,25.8
COc1ccc(N(CC(=O)NCCSCc2ccco2)S(=O)(=O)c2ccccc2)cc1OC,?,?,-8.7%,-1.4%,0.7%,-14.1
CC(=O)N1c2ccc(S(=O)(=O)N3CCCC3)cc2CC1C(=O)NCCc1ccccc1Cl (stereo unspecified),.,.,.,.,-7.2%,.
c1cc(-c2ccc(CN3CCC4(CCNCC4)C3)o2)[nH]n1,.,.,.,.,13.4%,.
Cc1ccc(C(=O)COC(=O)c2cc(-c3cccs3)nc3ccccc23)cc1,?,18.4µM*,.,.,-24.9%,.
Cc1ccc(-c2nc3c4ccccc4ccn3c2Cc2ccccc2C(F)(F)F)cc1,?,16.4µM*,8.4%,10.4%,-10.5%,22.2
Cc1ccsc1-c1cc2nc(Nc3ccc(F)cc3)n(C)c(=O)c2s1,?,?,-11.1%,-1.0%,3.3%,-23.1
CCCCN(Cc1ccccc1)c1ccc(C(=O)O)cc1NS(=O)(=O)c1ccc(C)c(C)c1,.,.,.,.,8.91µM*,.
O=C(NC(c1ccc(Cl)cc1)c1cnccn1)C1CCN(CCCOc2ccccc2)CC1 (stereo unspecified),23.1µM*,20.6µM*,?,?,?,-58.4*
COc1cccc(-c2nnc(-c3ccc(C(F)(F)F)cc3)o2)c1OC,?,20.6µM*,10.6%,2.7%,0.0%,?
COC(=O)[C@]12CCCCC=C1N(Cc1ccc(Cl)cc1Cl)C(=O)[C@H](CC(=O)NCc1cccs1)C2,?,23.1µM*,-28.1%,-24.0%,-28.2%,0.0
CCn1c(=O)cc(SCC(=O)Nc2ccc(C)cn2)c2ccccc21,?,29.1µM*,8.4%,7.1%,-1.3%,?
O=C(Nc1ccc(Cl)cn1)c1cccc2c(Br)cccc12,?,14.6µM*,?,?,11.6%,57.9
CCC(=O)NC(c1cccs1)c1cc([N+](=O)[O-])c2cccnc2c1O (stereo unspecified),20.6µM*,?,13µM*,?,3.55µM*,32.1
Cc1ccc(N2C(=O)CC(Sc3ccccc3C(=O)O)C2=O)cc1 (stereo unspecified),7.31µM*,14.6µM*,-0.8%,2.1%,0.3%,0.0
CCc1ccc(CNc2ccc(N3CCN(C(C)=O)CC3)cc2)cc1,-18.7%,18.4µM*,?,-3.3%,31.6µM*,-3.8
